Legend:
Assay in all cases: log2 ratio of Biotin-Ahx-Ub-VS probe labelling (fragment/DMSO); higher = less target engagement (more negative = stronger competition), active = hit call of the paper (q ≤ 0.05, log2 ratio ≤ -1)
Conditions in all cases: compound concentration: 200 uM; treatment time: 3 h
USP34 = USP34 (UniProt Q70CQ2)
Procedure, shortened: (§1)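 Fragment (200 µM) or vehicle was incubated for 3 h with triplicate HEK293T lysate samples of 495 µg, which were then treated with Biotin-Ahx-Ub-VS at 0.5 µM final for 1 h. Labelled DUBs were enriched on NeutrAvidin, digested with LysC and trypsin, and analysed by diaPASEF LC-MS/MS. Values are average log2 fragment/vehicle ratios from an unpaired t-test on global-median-normalised Spectronaut label-free quantities, using proteins with ≥2 unique peptides.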

USP36 = target: T1, USP36 (UniProt Q9P275)
T1 sequence (whole entry): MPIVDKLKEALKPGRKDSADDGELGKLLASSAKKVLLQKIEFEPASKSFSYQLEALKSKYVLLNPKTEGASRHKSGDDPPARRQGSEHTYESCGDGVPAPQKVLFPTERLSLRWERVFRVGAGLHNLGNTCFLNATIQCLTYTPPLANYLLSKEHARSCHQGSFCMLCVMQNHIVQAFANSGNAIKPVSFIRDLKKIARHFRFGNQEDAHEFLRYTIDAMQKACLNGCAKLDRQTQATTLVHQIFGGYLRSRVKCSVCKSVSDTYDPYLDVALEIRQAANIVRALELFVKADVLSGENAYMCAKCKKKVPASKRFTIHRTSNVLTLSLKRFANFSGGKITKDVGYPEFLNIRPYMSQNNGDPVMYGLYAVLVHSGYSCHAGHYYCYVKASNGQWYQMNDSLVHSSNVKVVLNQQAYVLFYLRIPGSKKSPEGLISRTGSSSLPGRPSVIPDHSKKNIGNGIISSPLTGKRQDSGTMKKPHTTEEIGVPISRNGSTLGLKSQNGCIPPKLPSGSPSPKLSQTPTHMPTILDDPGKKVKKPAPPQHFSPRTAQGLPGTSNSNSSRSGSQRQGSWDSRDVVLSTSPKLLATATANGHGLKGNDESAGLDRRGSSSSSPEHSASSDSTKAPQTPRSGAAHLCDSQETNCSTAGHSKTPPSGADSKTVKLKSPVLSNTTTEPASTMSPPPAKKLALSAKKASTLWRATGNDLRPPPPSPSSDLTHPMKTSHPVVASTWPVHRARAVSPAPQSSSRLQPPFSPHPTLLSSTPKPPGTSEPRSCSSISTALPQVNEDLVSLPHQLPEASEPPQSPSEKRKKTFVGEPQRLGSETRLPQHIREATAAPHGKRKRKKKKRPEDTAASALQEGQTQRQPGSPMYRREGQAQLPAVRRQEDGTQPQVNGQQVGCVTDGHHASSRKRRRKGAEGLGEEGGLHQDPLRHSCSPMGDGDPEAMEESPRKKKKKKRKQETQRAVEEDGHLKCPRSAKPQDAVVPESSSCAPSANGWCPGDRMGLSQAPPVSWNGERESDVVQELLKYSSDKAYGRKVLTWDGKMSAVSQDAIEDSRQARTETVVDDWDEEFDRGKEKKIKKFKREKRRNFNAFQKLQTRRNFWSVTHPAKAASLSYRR
Procedure, shortened: as §1

USP38 = target: T2, USP38 (UniProt Q8NB14)
T2 sequence (whole entry): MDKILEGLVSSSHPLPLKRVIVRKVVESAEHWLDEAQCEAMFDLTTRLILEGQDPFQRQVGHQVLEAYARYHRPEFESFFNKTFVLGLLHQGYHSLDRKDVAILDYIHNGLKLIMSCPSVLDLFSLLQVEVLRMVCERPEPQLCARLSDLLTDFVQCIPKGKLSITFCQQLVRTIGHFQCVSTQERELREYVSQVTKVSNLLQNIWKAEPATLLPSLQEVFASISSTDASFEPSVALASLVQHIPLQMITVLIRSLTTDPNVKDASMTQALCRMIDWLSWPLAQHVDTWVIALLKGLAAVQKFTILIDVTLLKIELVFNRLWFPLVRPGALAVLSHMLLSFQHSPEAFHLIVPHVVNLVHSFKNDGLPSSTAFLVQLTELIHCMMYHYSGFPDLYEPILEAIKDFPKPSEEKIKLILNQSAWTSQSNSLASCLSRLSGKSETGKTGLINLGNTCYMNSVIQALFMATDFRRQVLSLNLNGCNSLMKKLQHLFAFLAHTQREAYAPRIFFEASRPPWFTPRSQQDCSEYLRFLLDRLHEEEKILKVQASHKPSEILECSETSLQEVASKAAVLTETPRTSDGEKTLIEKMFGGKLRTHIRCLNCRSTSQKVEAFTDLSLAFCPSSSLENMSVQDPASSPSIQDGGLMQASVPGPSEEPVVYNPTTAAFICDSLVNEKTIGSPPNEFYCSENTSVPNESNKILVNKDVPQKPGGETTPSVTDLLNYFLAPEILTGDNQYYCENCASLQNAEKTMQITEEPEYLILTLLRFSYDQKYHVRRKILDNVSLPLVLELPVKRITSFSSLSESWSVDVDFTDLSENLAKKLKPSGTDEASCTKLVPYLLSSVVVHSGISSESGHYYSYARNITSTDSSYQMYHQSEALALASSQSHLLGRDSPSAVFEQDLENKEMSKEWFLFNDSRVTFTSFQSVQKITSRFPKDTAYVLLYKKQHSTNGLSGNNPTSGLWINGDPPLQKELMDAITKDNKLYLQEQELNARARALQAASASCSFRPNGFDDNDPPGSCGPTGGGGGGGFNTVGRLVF
Procedure, shortened: as §1

USP39 = target: T3, USP39 (UniProt Q53GS9)
T3 sequence (whole entry): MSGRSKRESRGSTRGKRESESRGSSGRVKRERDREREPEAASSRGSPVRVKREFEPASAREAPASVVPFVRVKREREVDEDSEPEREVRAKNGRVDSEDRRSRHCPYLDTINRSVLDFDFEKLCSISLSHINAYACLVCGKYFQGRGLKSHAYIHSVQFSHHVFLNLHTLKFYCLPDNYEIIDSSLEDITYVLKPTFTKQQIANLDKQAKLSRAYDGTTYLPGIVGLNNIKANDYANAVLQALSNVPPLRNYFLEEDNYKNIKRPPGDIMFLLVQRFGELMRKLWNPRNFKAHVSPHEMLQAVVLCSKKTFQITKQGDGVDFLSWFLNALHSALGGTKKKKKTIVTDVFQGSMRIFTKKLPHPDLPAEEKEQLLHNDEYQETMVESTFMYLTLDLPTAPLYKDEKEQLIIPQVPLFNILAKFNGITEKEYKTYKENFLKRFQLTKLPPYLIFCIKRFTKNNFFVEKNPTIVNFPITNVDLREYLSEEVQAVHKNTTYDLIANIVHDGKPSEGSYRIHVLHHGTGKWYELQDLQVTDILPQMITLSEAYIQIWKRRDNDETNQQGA
Procedure, shortened: as §1

USP4 = target: T4, USP4 (UniProt Q13107)
T4 sequence (whole entry): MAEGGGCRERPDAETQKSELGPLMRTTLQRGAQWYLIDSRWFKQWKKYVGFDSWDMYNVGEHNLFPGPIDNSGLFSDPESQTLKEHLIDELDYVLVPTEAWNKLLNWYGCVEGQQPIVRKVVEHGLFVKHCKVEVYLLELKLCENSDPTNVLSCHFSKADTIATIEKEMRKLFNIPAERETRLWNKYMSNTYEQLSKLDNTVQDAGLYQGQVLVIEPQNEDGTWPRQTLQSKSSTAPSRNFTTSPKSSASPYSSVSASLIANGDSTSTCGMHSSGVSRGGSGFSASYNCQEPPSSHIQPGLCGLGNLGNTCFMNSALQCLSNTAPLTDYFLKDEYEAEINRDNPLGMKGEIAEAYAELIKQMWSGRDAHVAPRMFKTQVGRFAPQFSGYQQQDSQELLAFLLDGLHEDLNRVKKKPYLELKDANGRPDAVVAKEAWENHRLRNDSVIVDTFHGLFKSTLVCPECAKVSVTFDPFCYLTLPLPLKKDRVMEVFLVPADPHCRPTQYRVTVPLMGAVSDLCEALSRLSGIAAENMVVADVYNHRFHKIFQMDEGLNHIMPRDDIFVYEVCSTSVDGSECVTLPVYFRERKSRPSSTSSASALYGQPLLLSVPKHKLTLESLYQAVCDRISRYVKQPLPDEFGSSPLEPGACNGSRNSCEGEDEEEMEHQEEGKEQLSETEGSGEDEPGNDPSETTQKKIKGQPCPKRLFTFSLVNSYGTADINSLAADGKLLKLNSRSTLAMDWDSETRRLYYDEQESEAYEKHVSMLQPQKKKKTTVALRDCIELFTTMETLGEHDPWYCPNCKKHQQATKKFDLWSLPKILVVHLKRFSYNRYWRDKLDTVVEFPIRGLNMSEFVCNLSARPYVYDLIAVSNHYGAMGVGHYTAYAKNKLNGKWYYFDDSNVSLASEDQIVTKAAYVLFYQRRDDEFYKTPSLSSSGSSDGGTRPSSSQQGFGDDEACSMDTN
Procedure, shortened: as §1

Measured: log2 ratio of Biotin-Ahx-Ub-VS probe labelling

USP34, sequence (Q70CQ2 whole entry, the tested form may be a part): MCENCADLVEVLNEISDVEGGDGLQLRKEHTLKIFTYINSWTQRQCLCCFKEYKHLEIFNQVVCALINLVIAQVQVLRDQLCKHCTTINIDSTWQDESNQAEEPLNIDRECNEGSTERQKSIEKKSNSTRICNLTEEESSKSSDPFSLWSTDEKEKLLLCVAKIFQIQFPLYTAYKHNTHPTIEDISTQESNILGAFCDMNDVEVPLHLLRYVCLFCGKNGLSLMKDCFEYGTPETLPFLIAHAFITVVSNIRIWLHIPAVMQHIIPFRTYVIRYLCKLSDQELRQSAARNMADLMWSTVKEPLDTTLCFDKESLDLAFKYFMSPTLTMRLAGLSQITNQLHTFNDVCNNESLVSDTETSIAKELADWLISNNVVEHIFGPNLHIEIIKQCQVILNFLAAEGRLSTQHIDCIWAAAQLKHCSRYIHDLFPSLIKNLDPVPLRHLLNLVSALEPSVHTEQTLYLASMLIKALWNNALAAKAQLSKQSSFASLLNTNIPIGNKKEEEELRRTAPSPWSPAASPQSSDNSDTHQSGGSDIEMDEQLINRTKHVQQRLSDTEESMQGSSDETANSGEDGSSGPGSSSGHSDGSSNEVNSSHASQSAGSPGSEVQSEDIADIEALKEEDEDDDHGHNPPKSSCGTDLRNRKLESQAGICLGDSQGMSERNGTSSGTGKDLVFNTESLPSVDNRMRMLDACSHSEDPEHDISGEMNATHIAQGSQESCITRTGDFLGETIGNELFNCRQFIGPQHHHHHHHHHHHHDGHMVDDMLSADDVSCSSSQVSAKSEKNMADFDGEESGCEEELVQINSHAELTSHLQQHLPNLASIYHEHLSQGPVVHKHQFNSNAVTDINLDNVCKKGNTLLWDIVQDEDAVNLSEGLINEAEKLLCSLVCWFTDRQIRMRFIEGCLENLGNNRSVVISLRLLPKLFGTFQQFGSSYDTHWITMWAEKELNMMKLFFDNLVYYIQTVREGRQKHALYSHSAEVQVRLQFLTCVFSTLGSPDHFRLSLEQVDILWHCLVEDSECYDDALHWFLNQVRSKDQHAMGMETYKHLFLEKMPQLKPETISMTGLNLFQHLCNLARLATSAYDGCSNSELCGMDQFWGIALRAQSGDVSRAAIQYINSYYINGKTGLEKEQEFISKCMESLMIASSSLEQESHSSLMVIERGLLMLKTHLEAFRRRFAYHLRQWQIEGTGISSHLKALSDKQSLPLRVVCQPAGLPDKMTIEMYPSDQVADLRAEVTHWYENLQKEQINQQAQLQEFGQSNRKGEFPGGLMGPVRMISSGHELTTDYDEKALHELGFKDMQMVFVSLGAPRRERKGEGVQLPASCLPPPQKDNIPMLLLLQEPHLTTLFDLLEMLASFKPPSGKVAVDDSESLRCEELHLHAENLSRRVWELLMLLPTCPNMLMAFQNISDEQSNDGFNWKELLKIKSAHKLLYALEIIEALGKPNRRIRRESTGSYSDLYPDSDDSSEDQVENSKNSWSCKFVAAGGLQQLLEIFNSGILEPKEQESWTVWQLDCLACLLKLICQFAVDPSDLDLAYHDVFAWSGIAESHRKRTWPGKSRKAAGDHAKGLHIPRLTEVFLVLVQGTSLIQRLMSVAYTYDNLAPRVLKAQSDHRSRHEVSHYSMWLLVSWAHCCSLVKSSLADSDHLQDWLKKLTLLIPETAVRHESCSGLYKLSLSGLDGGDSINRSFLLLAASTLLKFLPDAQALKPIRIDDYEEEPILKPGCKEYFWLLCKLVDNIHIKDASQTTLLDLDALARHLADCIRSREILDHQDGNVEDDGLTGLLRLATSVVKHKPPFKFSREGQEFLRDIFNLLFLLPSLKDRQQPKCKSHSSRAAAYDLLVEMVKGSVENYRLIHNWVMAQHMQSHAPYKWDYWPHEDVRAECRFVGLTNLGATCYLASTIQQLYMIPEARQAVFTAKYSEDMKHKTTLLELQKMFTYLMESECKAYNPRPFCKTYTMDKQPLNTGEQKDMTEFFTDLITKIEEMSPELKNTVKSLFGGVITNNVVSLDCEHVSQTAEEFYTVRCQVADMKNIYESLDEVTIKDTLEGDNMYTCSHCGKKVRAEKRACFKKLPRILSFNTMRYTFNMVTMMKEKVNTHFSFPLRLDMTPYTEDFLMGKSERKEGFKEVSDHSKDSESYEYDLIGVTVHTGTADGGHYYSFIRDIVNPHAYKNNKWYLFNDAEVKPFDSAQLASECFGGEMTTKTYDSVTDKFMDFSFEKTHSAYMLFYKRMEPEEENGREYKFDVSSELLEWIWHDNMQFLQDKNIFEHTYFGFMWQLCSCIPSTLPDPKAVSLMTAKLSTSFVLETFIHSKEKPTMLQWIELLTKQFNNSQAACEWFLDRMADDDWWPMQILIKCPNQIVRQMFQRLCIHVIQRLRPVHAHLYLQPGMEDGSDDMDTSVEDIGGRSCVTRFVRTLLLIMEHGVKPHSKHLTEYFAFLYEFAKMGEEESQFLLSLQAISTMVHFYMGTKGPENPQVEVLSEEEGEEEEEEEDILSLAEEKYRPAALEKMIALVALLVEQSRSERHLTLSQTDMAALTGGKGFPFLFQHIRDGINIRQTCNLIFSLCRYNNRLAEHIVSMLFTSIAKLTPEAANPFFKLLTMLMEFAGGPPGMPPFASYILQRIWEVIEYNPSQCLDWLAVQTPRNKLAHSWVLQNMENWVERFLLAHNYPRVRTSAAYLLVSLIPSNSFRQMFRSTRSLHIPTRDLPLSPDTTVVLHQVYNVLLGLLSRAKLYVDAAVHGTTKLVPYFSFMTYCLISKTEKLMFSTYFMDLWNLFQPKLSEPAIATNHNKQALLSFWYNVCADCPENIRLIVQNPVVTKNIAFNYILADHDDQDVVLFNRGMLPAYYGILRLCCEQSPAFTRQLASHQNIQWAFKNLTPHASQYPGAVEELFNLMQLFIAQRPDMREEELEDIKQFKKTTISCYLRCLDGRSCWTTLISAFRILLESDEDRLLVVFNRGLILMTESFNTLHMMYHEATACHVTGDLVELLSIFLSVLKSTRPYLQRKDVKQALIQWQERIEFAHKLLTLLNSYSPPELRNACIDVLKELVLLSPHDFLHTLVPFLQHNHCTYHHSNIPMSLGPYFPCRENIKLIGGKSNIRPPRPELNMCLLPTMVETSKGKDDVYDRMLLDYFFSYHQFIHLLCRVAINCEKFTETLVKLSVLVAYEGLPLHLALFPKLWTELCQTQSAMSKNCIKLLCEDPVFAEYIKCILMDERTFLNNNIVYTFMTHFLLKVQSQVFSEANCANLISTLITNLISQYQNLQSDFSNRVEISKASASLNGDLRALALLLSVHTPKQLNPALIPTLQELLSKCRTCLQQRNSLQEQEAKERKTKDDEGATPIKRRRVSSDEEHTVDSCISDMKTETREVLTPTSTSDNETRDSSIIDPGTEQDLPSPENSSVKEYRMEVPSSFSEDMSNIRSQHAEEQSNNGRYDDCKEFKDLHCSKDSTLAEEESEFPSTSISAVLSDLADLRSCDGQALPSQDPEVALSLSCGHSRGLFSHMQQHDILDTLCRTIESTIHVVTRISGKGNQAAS

Cl.Cn1ncc2c1CCCC2NC(=O)CCl (stereo not given)
inactive: USP34 -0.0828 | USP36 -0.298 | USP38 -0.175 | USP39 -0.0961 | USP4 0.00214

Reference: the supplement of paper PMC11732987, “Enantioselective OTUD7B fragment discovery through chemoproteomics screening and high-throughput optimisation” (Communications Chemistry, 2025)
